Data reported in the supplement of paper PMC10849652.
Of roughly 7,900 targets only a part is listed; those with a hit were picked by preference. About 0.6% of all pairs of compound and target were hits. Values without a mark were called inactive.

Tests used:
Assay in all cases: log2 fold change, soluble protein after heating vs DMSO (PISA); higher = thermal stabilisation; K562 cells, 10 uM, 30 min; active = over 0.2 and 3.5 SD of the protein, either way, in both replicates (recomputed)
[1] = compound: COC1=CC=C(C=C1)CN2C=CC3=C2C=C(C=C3)C(=O)NO
Method in brief: (§1)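 Quantification of soluble protein used TMTpro 16plex LC-MS/MS, with channel sums equalised. Samples were the supernatant after 21,000xg for 90 min of pooled aliquots from K562 cells (2×10^6 cells/mL) treated with 10 μM compound for 30 min, heated for 3 min over 48°C-58°C, and extracted in PBS with 0.5% NP-40 at 4°C. Values, from duplicates, describe thermal stability against control samples on a log2 fold-change scale.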

filanesib = compound: CON(C)C(=O)N1N=C(c2cc(F)ccc2F)S[C@@]1(CCCN)c1ccccc1 [filanesib]
Method in brief: as §1

zotarolimus = compound: CO[C@H]1C[C@@H]2CC[C@@H](C)[C@@](O)(O2)C(=O)C(=O)N2CCCC[C@H]2C(=O)O[C@H]([C@H](C)C[C@@H]2CC[C@H](n3cnnn3)[C@H](OC)C2)CC(=O)[C@H](C)/C=C(\C)[C@@H](O)[C@@H](OC)C(=O)[C@H](C)C[C@H](C)/C=C/C=C/C=C/1C [zotarolimus]
Method in brief: as §1

idasanutlin = compound: COc1cc(C(=O)O)ccc1NC(=O)[C@@H]1N[C@@H](CC(C)(C)C)[C@](C#N)(c2ccc(Cl)cc2F)[C@H]1c1cccc(Cl)c1F [idasanutlin]
Method in brief: as §1

alisertib = compound: COc1cc(Nc2ncc3c(n2)-c2ccc(Cl)cc2C(c2c(F)cccc2OC)=NC3)ccc1C(=O)O [alisertib]
Method in brief: as §1

[2] = compound: COc1cc2nc(-c3cc(F)ccc3O)nc(N[C@@H]3CNC[C@H]3C(C)(C)O)c2cc1OC
Method in brief: as §1

gefitinib = compound: COc1cc2ncnc(Nc3ccc(F)c(Cl)c3)c2cc1OCCCN1CCOCC1 [gefitinib]
Method in brief: as §1

[3] = compound: COc1cccc2cc(-c3nc([C@H]4CC[C@H](C(=O)O)CC4)n4ncnc(N)c34)[nH]c12
Method in brief: as §1

lapatinib = compound: CS(=O)(=O)CCNCc1ccc(-c2ccc3ncnc(Nc4ccc(OCc5cccc(F)c5)c(Cl)c4)c3c2)o1 [lapatinib]
Method in brief: as §1

pictilisib = compound: CS(=O)(=O)N1CCN(Cc2cc3nc(-c4cccc5[nH]ncc45)nc(N4CCOCC4)c3s2)CC1 [pictilisib]
Method in brief: as §1

[4] = compound: CS(=O)(=O)c1ccc(-c2cnc(N)c(C(=O)Nc3ccccc3)n2)cc1
Method in brief: as §1

crizotinib = compound: C[C@@H](Oc1cc(-c2cnn(C3CCNCC3)c2)cnc1N)c1c(Cl)ccc(F)c1Cl [crizotinib]
Method in brief: as §1

[5] = compound: C[C@@H]1COCCN1C2=NC(=NC(=C2)C3(CC3)S(=O)(=O)C)C4=C5C=CNC5=CC=C4
Method in brief: as §1

[6] = compound: C[C@H](C1=CC=C(C=C1)C(=O)NC2=C3C=CNC3=NC=C2)N
Method in brief: as §1

duvelisib = compound: C[C@H](Nc1ncnc2nc[nH]c12)c1cc2cccc(Cl)c2c(=O)n1-c1ccccc1 [duvelisib]
Method in brief: as §1

gandotinib = compound: Cc1cc(Nc2cc(CN3CCOCC3)c3nc(C)c(Cc4ccc(Cl)cc4F)n3n2)n[nH]1 [gandotinib]
Method in brief: as §1

tozasertib = compound: Cc1cc(Nc2cc(N3CCN(C)CC3)nc(Sc3ccc(NC(=O)C4CC4)cc3)n2)n[nH]1 [tozasertib]
Method in brief: as §1

[7] = compound: Cc1cc(SCc2sc(-c3ccc(C(F)(F)F)cc3)nc2C)ccc1OCC(=O)O
Method in brief: as §1

doramapimod = compound: Cc1ccc(-n2nc(C(C)(C)C)cc2NC(=O)Nc2ccc(OCCN3CCOCC3)c3ccccc23)cc1 [doramapimod]
Method in brief: as §1

ispinesib = compound: Cc1ccc(C(=O)N(CCCN)[C@@H](c2nc3cc(Cl)ccc3c(=O)n2Cc2ccccc2)C(C)C)cc1 [ispinesib]
Method in brief: as §1

Chain of UniProt P14618 (P14618 whole entry, looked up): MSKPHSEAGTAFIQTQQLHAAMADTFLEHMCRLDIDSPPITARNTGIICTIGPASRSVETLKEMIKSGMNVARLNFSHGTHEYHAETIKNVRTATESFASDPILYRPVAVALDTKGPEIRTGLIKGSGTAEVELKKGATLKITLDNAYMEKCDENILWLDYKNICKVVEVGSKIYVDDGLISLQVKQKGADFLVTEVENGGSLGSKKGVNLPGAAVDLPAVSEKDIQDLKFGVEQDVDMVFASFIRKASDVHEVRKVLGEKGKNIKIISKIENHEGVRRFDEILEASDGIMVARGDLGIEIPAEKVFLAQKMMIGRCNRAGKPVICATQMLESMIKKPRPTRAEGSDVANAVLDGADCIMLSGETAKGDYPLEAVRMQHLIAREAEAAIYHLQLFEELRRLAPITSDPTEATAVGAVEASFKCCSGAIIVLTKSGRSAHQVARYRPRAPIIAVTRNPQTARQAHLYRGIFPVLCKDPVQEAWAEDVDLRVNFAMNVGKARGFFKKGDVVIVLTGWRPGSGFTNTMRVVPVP
Chain of UniProt Q9UBV8 (Q9UBV8 whole entry, looked up): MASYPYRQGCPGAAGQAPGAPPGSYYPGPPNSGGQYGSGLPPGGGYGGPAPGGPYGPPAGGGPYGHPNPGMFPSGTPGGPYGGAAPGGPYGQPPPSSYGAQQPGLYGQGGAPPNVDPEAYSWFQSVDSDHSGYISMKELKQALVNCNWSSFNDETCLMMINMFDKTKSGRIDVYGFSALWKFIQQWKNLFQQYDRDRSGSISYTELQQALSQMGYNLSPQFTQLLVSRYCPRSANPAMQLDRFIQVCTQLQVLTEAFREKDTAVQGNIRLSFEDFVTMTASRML
Chain of UniProt Q9BRX2 (Q9BRX2 whole entry, looked up): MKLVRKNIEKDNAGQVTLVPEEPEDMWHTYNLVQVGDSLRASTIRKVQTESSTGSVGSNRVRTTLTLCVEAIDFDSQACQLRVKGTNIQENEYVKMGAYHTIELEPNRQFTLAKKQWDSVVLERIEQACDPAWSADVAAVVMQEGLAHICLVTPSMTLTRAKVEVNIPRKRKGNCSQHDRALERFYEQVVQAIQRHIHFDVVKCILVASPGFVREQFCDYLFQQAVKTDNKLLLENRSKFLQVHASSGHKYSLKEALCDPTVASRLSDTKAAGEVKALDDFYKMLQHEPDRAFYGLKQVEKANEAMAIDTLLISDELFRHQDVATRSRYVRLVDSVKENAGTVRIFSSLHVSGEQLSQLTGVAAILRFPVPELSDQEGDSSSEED
Chain of UniProt Q9NP80 (Q9NP80 whole entry, looked up): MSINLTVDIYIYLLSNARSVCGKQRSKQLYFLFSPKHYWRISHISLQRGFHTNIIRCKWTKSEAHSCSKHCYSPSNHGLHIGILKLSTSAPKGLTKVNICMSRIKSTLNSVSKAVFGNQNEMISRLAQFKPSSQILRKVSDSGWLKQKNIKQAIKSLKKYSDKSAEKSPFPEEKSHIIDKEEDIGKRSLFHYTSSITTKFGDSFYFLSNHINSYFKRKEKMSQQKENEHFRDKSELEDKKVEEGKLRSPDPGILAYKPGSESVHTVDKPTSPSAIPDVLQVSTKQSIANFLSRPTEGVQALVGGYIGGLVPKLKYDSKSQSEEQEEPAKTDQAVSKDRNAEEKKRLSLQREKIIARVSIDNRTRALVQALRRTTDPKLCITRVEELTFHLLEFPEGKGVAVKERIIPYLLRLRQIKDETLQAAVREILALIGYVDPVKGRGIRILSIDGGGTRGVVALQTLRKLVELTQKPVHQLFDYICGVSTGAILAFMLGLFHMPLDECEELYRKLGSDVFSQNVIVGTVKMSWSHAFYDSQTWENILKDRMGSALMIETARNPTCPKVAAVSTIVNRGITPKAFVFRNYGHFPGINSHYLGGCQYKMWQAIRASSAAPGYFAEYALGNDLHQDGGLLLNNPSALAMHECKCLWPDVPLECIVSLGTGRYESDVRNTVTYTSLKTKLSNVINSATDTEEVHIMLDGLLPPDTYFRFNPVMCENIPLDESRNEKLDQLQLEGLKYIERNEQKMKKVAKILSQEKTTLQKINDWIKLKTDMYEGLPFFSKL
Chain of UniProt Q15185 (Q15185 whole entry, looked up): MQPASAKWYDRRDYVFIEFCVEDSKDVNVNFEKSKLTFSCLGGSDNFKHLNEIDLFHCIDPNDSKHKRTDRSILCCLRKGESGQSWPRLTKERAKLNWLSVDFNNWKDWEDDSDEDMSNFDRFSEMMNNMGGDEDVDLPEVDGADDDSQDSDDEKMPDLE
Chain of UniProt P40425 (P40425 whole entry, looked up): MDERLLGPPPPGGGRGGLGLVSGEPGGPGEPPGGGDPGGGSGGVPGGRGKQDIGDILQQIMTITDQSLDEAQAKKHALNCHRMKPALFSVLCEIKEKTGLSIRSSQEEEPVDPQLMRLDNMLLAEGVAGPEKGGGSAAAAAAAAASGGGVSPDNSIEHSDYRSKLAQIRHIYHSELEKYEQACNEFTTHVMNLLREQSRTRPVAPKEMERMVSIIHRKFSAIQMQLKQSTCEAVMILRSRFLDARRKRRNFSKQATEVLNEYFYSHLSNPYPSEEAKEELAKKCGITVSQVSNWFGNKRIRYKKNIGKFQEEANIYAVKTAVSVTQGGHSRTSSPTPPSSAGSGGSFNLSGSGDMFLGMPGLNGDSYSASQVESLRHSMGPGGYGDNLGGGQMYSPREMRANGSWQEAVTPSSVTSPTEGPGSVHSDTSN
Chain of UniProt Q7RTV0 (Q7RTV0 whole entry, looked up): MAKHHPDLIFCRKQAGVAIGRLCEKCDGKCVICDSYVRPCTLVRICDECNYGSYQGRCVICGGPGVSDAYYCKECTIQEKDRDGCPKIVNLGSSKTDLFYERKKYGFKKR
Chain of UniProt Q86W56 (Q86W56 whole entry, looked up): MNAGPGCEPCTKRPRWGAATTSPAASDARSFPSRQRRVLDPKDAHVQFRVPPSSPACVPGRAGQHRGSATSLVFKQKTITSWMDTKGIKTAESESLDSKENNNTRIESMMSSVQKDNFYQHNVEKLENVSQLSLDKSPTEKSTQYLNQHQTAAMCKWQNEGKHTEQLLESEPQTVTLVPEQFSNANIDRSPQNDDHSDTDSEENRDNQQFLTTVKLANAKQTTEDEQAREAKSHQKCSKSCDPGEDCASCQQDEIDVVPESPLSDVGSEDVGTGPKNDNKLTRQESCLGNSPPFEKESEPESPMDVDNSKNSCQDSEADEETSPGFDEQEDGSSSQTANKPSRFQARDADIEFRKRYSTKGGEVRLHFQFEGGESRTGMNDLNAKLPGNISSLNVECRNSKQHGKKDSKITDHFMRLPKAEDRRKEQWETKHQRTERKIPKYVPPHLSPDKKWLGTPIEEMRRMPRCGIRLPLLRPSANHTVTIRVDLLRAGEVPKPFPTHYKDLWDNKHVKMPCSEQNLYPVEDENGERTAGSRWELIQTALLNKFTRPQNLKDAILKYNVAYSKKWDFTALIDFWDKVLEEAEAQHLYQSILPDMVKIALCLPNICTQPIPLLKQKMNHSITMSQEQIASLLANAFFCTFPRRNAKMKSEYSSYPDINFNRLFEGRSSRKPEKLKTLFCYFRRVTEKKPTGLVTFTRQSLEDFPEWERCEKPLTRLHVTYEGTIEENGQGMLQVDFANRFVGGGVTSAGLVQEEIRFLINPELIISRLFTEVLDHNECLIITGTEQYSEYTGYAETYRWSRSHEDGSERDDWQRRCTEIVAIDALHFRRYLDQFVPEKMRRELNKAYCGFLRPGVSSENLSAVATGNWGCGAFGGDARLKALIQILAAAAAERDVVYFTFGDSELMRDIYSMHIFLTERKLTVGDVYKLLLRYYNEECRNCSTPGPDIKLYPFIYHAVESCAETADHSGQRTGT
Chain of UniProt Q8WXF1 (Q8WXF1 whole entry, looked up): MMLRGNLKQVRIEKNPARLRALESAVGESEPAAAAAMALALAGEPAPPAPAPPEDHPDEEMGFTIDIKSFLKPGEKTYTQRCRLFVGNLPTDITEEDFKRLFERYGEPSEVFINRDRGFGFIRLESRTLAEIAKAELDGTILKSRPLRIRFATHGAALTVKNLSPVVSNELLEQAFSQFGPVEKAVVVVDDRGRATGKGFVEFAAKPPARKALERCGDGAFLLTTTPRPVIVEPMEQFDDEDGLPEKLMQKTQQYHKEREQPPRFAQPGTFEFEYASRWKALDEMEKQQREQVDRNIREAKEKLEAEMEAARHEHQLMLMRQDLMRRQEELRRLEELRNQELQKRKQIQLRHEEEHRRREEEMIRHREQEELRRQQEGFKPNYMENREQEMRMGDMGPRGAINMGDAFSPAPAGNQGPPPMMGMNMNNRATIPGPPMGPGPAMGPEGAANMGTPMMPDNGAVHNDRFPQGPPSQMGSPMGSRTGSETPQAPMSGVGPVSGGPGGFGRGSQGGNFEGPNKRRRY

| Target | log2 fold change [1] | log2 fold change (filanesib) | log2 fold change (zotarolimus) | log2 fold change (idasanutlin) | log2 fold change (alisertib) | log2 fold change [2] | log2 fold change (gefitinib) | log2 fold change [3] | log2 fold change (lapatinib) | log2 fold change (pictilisib) | log2 fold change [4] | log2 fold change (crizotinib) | log2 fold change [5] | log2 fold change [6] | log2 fold change (duvelisib) | log2 fold change (gandotinib) | log2 fold change (tozasertib) | log2 fold change [7] | log2 fold change (doramapimod) | log2 fold change (ispinesib) |
| --- | --- | --- | --- | --- | --- | --- | --- | --- | --- | --- | --- | --- | --- | --- | --- | --- | --- | --- | --- | --- |
| PEF1 (UniProt Q9UBV8) | -0.009 | -0.038 | 0.041 | -0.009 | -0.008 | -0.089 | -0.011 | 0.058 | 0.032 | -0.076 | 0.119 | 0.094 | 0.059 | -0.102 | 0.103 | -0.019 | 0.06 | 0.019 | -0.091 | 0.208 |
| POGLUT1 (UniProt Q8NBL1) | -0.086 | 0.076 | -0.004 | 0.114 | -0.051 | 0.035 | -0.046 | -0.132 | 0.036 | -0.099 | 0.064 | 0.059 | 0 | 0.241 | -0.021 | -0.011 | 0.004 | 0.037 | 0.029 | 0.087 |
| PTGES3 (UniProt Q15185) | 0.23 | -0.091 | 0.055 | 0.004 | 0.016 | -0.044 | 0.044 | -0.038 | 0.007 | 0.027 | 0.047 | 0.066 | 0.068 | -0.101 | 0.03 | -0.049 | 0.063 | 0.086 | -0.118 | 0.015 |
| PSMB4 (UniProt P28070) | -0.033 | 0.034 | -0.011 | -0.012 | -0.031 | -0.074 | -0.038 | 0.005 | 0.03 | -0.026 | 0.014 | 0.03 | -0.09 | 0.064 | -0.04 | 0.08 | -0.002 | -0.018 | 0.021 | 0.015 |
| PBX2 (UniProt P40425) | 0.132 | -0.055 | 0.115 | 0.102 | -0.027 | -0.114 | -0.02 | 0 | 0.014 | 0.01 | -0.001 | -0.14 | 0.026 | -0.051 | 0.018 | -0.632 (active) | 0.062 | 0.095 | 0.119 | -0.102 |
| PARG (UniProt Q86W56) | 0.065 | -0.057 | 0.048 | -0.093 | -0.114 | 0.013 | 0.023 | 0.094 | 0.013 | -0.023 | -0.027 | -0.147 | 0.013 | 0.016 | -0.005 | -0.094 | 0.022 | 0.123 | 0.015 | -0.148 |
| PRKCG (UniProt P05129) | -0.071 | 0.019 | 0.118 | -0.011 | -0.01 | 0.098 | -0.025 | -0.17 | 0.055 | 0.113 | 0.078 | -0.005 | 0.188 | 0.028 | 0.244 | -0.149 | -0.04 | 0.11 | -0.029 | 0 |
| PELO (UniProt Q9BRX2) | 0.001 | 0.128 | 0.158 | -0.024 | 0.489 | 0.053 | 0.009 | 0.001 | -0.06 | -0.111 | 0.026 | -0.15 | -0.037 | 0.158 | 0.011 | -0.096 | 0.001 | 0.07 | 0.077 | -0.336 |
| PPT2 isoform 3 (UniProt Q9UMR5) | 0.052 | 0.008 | -0.019 | -0.082 | -0.114 | -0.029 | -0.004 | 0.093 | 0.035 | 0.024 | 0.074 | -0.182 | -0.021 | -0.148 | 0.057 | 0.001 | -0.04 | -0.069 | 0.006 | -0.041 |
| PHF5A (UniProt Q7RTV0) | 0.014 | 0.087 | -0.024 | 0.056 | -0.033 | 0.067 | 0.003 | 0.026 | -0.051 | 0.071 | 0.013 | 0.074 | -0.061 | -0.072 | 0 | -0.009 | 0.043 | -0.031 | -0.093 | 0.094 |
| PKM (UniProt P14618) | 0 | -0.048 | -0.004 | -0.04 | -0.073 | 0.012 | -0.002 | 0.054 | -0.033 | 0.026 | 0.003 | 0.021 | 0.013 | -0.044 | 0.007 | -0.013 | -0.026 | -0.029 | -0.019 | 0.02 |
| PSPC1 (UniProt Q8WXF1) | 0.008 | 0.048 | 0.026 | 0.03 | -0.084 | -0.146 | 0.061 | -0.042 | 0.152 | -0.081 | -0.068 | 0.076 | -0.044 | 0.088 | -0.03 | -0.09 | 0.01 | 0.04 | -0.028 | -0.217 |
| PRKCB isoform 2 (UniProt P05771) | -0.011 | -0.022 | 0.046 | -0.028 | -0.051 | 0.035 | 0.001 | -0.036 | -0.008 | 0.035 | 0.019 | -0.039 | 0.039 | -0.063 | 0.035 | -0.079 | 0.018 | 0.032 | -0.01 | -0.017 |
| PNPLA8 (UniProt Q9NP80) | -0.061 | 0.006 | -0.077 | -0.072 | -0.053 | -0.125 | 0.032 | 0.047 | -0.022 | 0.118 | -0.009 | -0.12 | 0.002 | -0.034 | -0.003 | 0.031 | -0.011 | -0.002 | 0.023 | -0.051 |
| POLR2D (UniProt O15514) | 0.02 | 0.009 | -0.029 | -0.083 | -0.159 | -0.021 | -0.001 | 0.043 | 0.017 | -0.026 | 0.006 | 0.192 | -0.08 | 0.038 | 0.065 | 0.158 | -0.012 | -0.068 | -0.024 | 0.017 |
| PCTP (UniProt Q9UKL6) | -0.007 | -0.175 | -0.066 | 0.029 | -0.081 | -0.239 (active) | -0.024 | -0.031 | 0.052 | 0.392 (active) | 0.094 | -0.135 | 0.031 | 0.003 | -0.039 | 0.029 | -0.042 | -0.033 | -0.048 | 0.015 |
